Where two headings read alike, the source gives them in different places.

What all share (design): species or system human, MV4-11 + K-562 + COLO205 + SK-N-BE2 + OVCAR-8
Assay [1] relates to AURKA. Particulars: read-out: apparent Kd, n = 1.
Assay [2] concerns CAMKK2. Particulars: read-out: apparent Kd, n = 1.
Assay [3] deals with EPHA4. The note with it: read-out: apparent Kd, n = 1.
Assay [4] relates to EPHA5. Particulars: read-out: apparent Kd, n = 1.
Assay [5] relates to MARK3. The note with it: read-out: apparent Kd, n = 1.
Assay [6] deals with PRKACB. The note with it: read-out: apparent Kd, n = 1.
Assay [7] concerns TNK2. Particulars: read-out: apparent Kd, n = 1.
The subject of assay [8] is ATM. Particulars: read-out: apparent Kd, n = 1.
The test system of assay [9] is BCR. Particulars: read-out: apparent Kd, n = 1.
The subject of assay [10] is CDK16. Particulars: read-out: apparent Kd; compound concentrations: 100 nM and 1000 nM (sheet 'Samples'), CATDS: 4.4691246534882996E-3; n = 1.
The subject of assay [11] is CHEK1. Particulars: read-out: apparent Kd, n = 1.
For assay [12], the system named is CSNK1D. The note with it: read-out: apparent Kd, n = 1.
Assay [13] relates to EPHB2. The note with it: read-out: apparent Kd, n = 1.
Assay [14] deals with EPHB4. The note with it: read-out: apparent Kd, n = 1.
The test system of assay [15] is MAPK9. Particulars: read-out: apparent Kd; compound concentrations: 100 nM and 1000 nM (sheet 'Samples'), CATDS: 4.8352586021379899E-3; n = 1.
Assay [16] deals with PRKACA. The note with it: read-out: apparent Kd; compound concentrations: 100 nM and 1000 nM (sheet 'Samples'), CATDS: 3.8266361716822101E-3; n = 1.
Assay [17] relates to PRKAG2. The note with it: read-out: apparent Kd, n = 1.
The subject of assay [18] is STK4. The note with it: read-out: apparent Kd; compound concentrations: 100 nM and 1000 nM (sheet 'Samples'), CATDS: 4.4233826553232904E-3; n = 1.
Assay [19] concerns TNK1. The note with it: read-out: apparent Kd, n = 1.
The mark [20] stands for this setting: compound concentrations:100 nM and 1000 nM (sheet 'Samples').

Turning to `CN(c1ccc(NC(=O)N2CCN(CCCN3CCOCC3)CC2)cc1)c1ccnc(Nc2ccc(CS(C)(=O)=O)cc2)n1.Cl` [GW830899A], the potency estimated from few doses in [1] (compound concentrations: 100 nM and 1000 nM (sheet 'Samples'), CATDS: 2.4317426688995499E-2) was 955 nM; in assay [2] (compound concentrations: 100 nM and 1000 nM (sheet 'Samples'), CATDS: 1.7762622720353199E-2), 2190 nM; in [3] (compound concentrations: 100 nM and 1000 nM (sheet 'Samples'), CATDS: 2.15154621578117E-2), 1270 nM; in assay [4] (compound concentrations: 100 nM and 1000 nM (sheet 'Samples'), CATDS: 2.2767251891404602E-2), 1110 nM; in assay [5] (compound concentrations: 100 nM and 1000 nM (sheet 'Samples'), CATDS: 1.9647586530532599E-2), 1610 nM; in assay [6] (compound concentrations: 100 nM and 1000 nM (sheet 'Samples'), CATDS: 1.9426092751651199E-2), 1660 nM. Besides, the potency estimated from few doses in [7] (compound concentrations: 100 nM and 1000 nM (sheet 'Samples'), CATDS: 3.2652944878228798E-2) is 544 nM.
`Cn1ncc2c(N)ncnc21` [SKF-18267]: the potency estimated from few doses was 152 nM in assay [8] (compound concentrations: 100 nM and 1000 nM (sheet 'Samples'), CATDS: 1.5157721070637E-2); 594 nM in assay [1] (compound concentrations: 100 nM and 1000 nM (sheet 'Samples'), CATDS: 5.9187216005476898E-3); 729 nM in [9] (compound concentrations: 100 nM and 1000 nM (sheet 'Samples'), CATDS: 5.2917709527679404E-3); 967 nM in assay [2] (compound concentrations: 100 nM and 1000 nM (sheet 'Samples'), CATDS: 4.5998229458051997E-3); 1030 nM in assay [10]; 1830 nM in [11] (compound concentrations: 100 nM and 1000 nM (sheet 'Samples'), CATDS: 3.5654135420005399E-3). In addition, the potency estimated from few doses was 710 nM in [12] (compound concentrations: 100 nM and 1000 nM (sheet 'Samples'), CATDS: 5.3650887558765398E-3); 1360 nM in [3] (compound concentrations: 100 nM and 1000 nM (sheet 'Samples'), CATDS: 3.9748200426908999E-3); 798 nM in [4] (compound concentrations: 100 nM and 1000 nM (sheet 'Samples'), CATDS: 5.0507447831964402E-3); 1010 nM in assay [13] (compound concentrations: 100 nM and 1000 nM (sheet 'Samples'), CATDS: 4.50420726302921E-3); 694 nM in assay [14] (compound concentrations: 100 nM and 1000 nM (sheet 'Samples'), CATDS: 5.4338505062104699E-3); 871 nM in [15]. Besides, the potency estimated from few doses in [5] (compound concentrations: 100 nM and 1000 nM (sheet 'Samples'), CATDS: 3.4367127016050499E-3) was 2060 nM; in assay [16], 1500 nM; in [6] (compound concentrations: 100 nM and 1000 nM (sheet 'Samples'), CATDS: 4.8946075790836903E-3) it was 850 nM; in assay [17] (compound concentrations: 100 nM and 1000 nM (sheet 'Samples'), CATDS: 6.26452346247391E-3) it was 539 nM; in [18] it was 1050 nM; in [19] (compound concentrations: 100 nM and 1000 nM (sheet 'Samples'), CATDS: 5.3510619534007497E-3) it was 714 nM. For the same compound, the potency estimated from few doses in assay [7] (compound concentrations: 100 nM and 1000 nM (sheet 'Samples'), CATDS: 5.8659667131667897E-3) was 604 nM.
For the compound `Cl.ON=C1CCc2cc(-c3nc(C4CCNCC4)[nH]c3-c3ccncc3)ccc21` [SB-614067-R], in assay [12] (setting [20]), the potency estimated from few doses was 436 nM.
For `Clc1cc(Cl)cc(Nc2ccnc(Nc3cc(Cl)cc(Cl)c3)n2)c1` [GSK175726A], the potency estimated from few doses in assay [8] (compound concentrations: 100 nM and 1000 nM (sheet 'Samples'), CATDS: 2.7134606068091E-2) is 77.5 nM; in [1] (compound concentrations: 100 nM and 1000 nM (sheet 'Samples'), CATDS: 1.16998692507499E-2), 470 nM; in assay [9] (compound concentrations: 100 nM and 1000 nM (sheet 'Samples'), CATDS: 1.5030836072921499E-2) it was 242 nM; in [2] (compound concentrations: 100 nM and 1000 nM (sheet 'Samples'), CATDS: 8.7749844490250094E-3), 1420 nM; in assay [11] (compound concentrations: 100 nM and 1000 nM (sheet 'Samples'), CATDS: 9.2936135533363204E-3), 1080 nM; in [3] (compound concentrations: 100 nM and 1000 nM (sheet 'Samples'), CATDS: 2.4571343446097599E-2), 91.5 nM. Moreover, the potency estimated from few doses was 164 nM in assay [4] (compound concentrations: 100 nM and 1000 nM (sheet 'Samples'), CATDS: 1.7966956970046102E-2); 134 nM in [13] (compound concentrations: 100 nM and 1000 nM (sheet 'Samples'), CATDS: 1.9895433949459099E-2); 103 nM in assay [14] (compound concentrations: 100 nM and 1000 nM (sheet 'Samples'), CATDS: 2.29851767560591E-2); 86.1 nM in assay [17] (compound concentrations: 100 nM and 1000 nM (sheet 'Samples'), CATDS: 2.5465407694982199E-2); 24.9 nM in assay [19] (compound concentrations: 100 nM and 1000 nM (sheet 'Samples'), CATDS: 5.9656473094293803E-2); 77.1 nM in assay [7] (compound concentrations: 100 nM and 1000 nM (sheet 'Samples'), CATDS: 2.7223225317324601E-2).
On to `O=C1NC(=O)C(N2CCc3ccccc32)=C1c1ccccc1Cl` [SB-373598], for which the potency estimated from few doses in [8] (setting [20]) is 39.1 nM; in [1] (setting [20]) it was 295 nM; in [9] (setting [20]) it was 243 nM; in [2] (setting [20]), 588 nM; in [11] (setting [20]), 999 nM; in [3] (setting [20]) it was 387 nM. The potency estimated from few doses in [4] (setting [20]) is 276 nM; in [13] (setting [20]) it was 110 nM; in assay [14] (setting [20]) it was 129 nM; in assay [5] (setting [20]) it was 1280 nM; in assay [6] (setting [20]) it was 1480 nM; in assay [17] (setting [20]), 1390 nM. Moreover, the potency estimated from few doses in assay [19] (setting [20]) is 31.3 nM; in assay [7] (setting [20]) it was 108 nM.

(Values after publication PMC11062922 (Nature Chemical Biology, 2023).)
